Cy5 interf NS3h: enhances or quenches Cy5 fluorescence in NS3h assay | Cy5-dT15 DNA with NS3h, fluorescence interference; actives lie on both sides; signal over control mean, under 1 quenches | fluorescence interference ratio at 100 µM | actives 6% (n = 16,000) | AID 720488;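 active = compound fluorescence over control fluorescence at most 0.8, a quencher, or at least a set upper limit, an enhancer; inactive = ratio between 0.8 and the set upper limit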
NS3h inh CB: hepatitis C NS3 helicase inhibition, primary screen; NS3h Cy5-dT15 DNA binding, fluorescence polarization; inhibition, % at 100 µM; actives 1.6% (n = 16,000);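 active = inhibition above the average over every tested compound plus 3 SD, cut at about 40% in these data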
Each line names hits and unclear results; the compound was inactive in the other large screens. Hits are enriched below; roughly 7.6% of the tested compounds scored in any of these assays.

CCc1nn2c(N)c(C=C3C=C(Br)C=CC3=O)c(=O)nc2s1	none
Cc1ccc(C(=O)CC(=O)c2ccccc2C)c(O)c1	none
COc1ccc(N)cc1-n1c(C)ccc1C	Cy5 interf NS3h 0.4
O=C(Nc1ccccc1Cl)C1CN(S(=O)(=O)c2ccccc2)CCN1S(=O)(=O)c1ccccc1 (stereo not given)	Cy5 interf NS3h 1.4
COc1ccc(OC)c(CN2CCN(Cc3cccnc3)CC2)c1	none
COc1ccc(N(CC(O)CN(Cc2ccccc2)Cc2ccccc2)S(=O)(=O)c2ccc(C)cc2)cc1 (stereo not given)	none
COc1ccc(N2C(=O)/C(=C\c3ccc4ccccc4c3)SC2=S)cc1	none
O=C(NCCCN1CCOCC1)/C(=C/c1ccc(-c2cccc([N+](=O)[O-])c2)o1)NC(=O)c1ccccc1	none
CC1CN(S(=O)(=O)c2ccccc2[N+](=O)[O-])CC(C)O1 (stereo not given)	none
O=C(O)CSCc1cccc([N+](=O)[O-])c1	Cy5 interf NS3h 0.702
CC(/C=C1\SC(=S)N(C(Cc2ccccc2)C(=O)O)C1=O)=C\c1ccccc1 (stereo not given)	none
Cc1ccc(S(=O)(=O)N(CC(O)CN(CC(C)C)CC(C)C)c2cccc(C)c2)cc1 (stereo not given)	Cy5 interf NS3h 0.772
CCOc1ccccc1/C=C1/C(=O)NN(c2ccc(C)c(C)c2)C1=O	none
O=C(Nc1ccc(F)c([N+](=O)[O-])c1)c1ccc2c(c1)OCCO2	none
Cc1ccc(N2C(=O)NC(=O)/C(=C\c3ccc(-c4ccc([N+](=O)[O-])cc4Cl)o3)C2=O)cc1	none
Cn1c(-c2ccc(-c3nc4cnccc4n3C)cc2)nc2cnccc21	Cy5 interf NS3h 1.2
COc1ccccc1CNC(=O)C(=O)Nc1ccccc1C	none
CC1=C(C(=O)OCCc2ccccc2)C(c2coc3ccc(C)cc3c2=O)C2=C(CCCC2=O)N1 (stereo not given)	none
COc1cc(Br)c(C2C3=C(CC(C)(C)CC3=O)OC3=C2C(=O)CC(C)(C)C3)cc1OC	Cy5 interf NS3h 0.771
Cc1nc(N=C(N)NC(=O)c2ccccc2N)nc2ccccc12	Cy5 interf NS3h 1.21
N#Cc1ccccc1OCC(=O)N/N=C\C=C\c1ccc([N+](=O)[O-])cc1	Cy5 interf NS3h 0.58
CCN(CC)c1ccc(-n2c(O)c(C=C3C=Nc4ccccc43)sc2=S)cc1	none
Cc1ccc(-c2ccc(/C=C3\C(=O)NN(c4ccccc4)C3=O)o2)c([N+](=O)[O-])c1	none
O=C1C=CC(=O)N1c1ccccc1SC(F)(F)F	Cy5 interf NS3h 0.79, NS3h inh CB 45
CC(NC(c1ccccc1)(c1ccccc1)c1ccccc1)C(=O)O (stereo not given)	Cy5 interf NS3h 0.61
COc1ccccc1C/C(N)=N\OC(=O)c1ccc(C)c([N+](=O)[O-])c1	none
CC1CCN(CCCCOc2c(Cl)cccc2Cl)CC1	Cy5 interf NS3h 0.79
Cc1cc(NC(=O)c2ccc(Cl)c([N+](=O)[O-])c2)ccc1Br	none
O=C(NCCOc1ccc(F)cc1)c1cccc2ccccc12	none
Cc1ccc(C(=O)COc2cc(OCC(=O)c3ccc(C)cc3)c3c(C)cc(=O)oc3c2)cc1	Cy5 interf NS3h 0.66
Cc1ccc(NS(=O)(=O)c2ccc([N+](=O)[O-])cc2)nc1	none
CCOC(=O)C1=C(C)N=c2s/c(=C\c3ccc(N(CC)CC)o3)c(=O)n2C1c1ccc(OC)c(OC)c1 (stereo not given)	none
Cc1ccc(OCCOCCOc2ccc(/C=c3\sc4nc5ccccc5n4c3=O)cc2)cc1	Cy5 interf NS3h 1.25
CC(O)c1cccc(NC(=O)c2cc3n(n2)C(C(F)(F)F)CC(c2ccc(F)cc2)N3)c1 (stereo not given)	none
Cc1ccc([N+](=O)[O-])cc1-c1ccc(/C=C2\C(=O)NC(=O)N(c3ccc(Cl)cc3)C2=O)o1	Cy5 interf NS3h 1.3
CC1CCN(S(=O)(=O)c2ccc(NC(=O)c3ccc([N+](=O)[O-])cc3)cc2)CC1	none
COc1ccc(OCC(O)Cn2c(C(C)C)nc3ccccc32)cc1 (stereo not given)	none
CC(C)CCOc1cccc(C(=O)Nc2ccc(Cl)c(NC(=O)c3ccccc3)c2)c1	none
COc1ccc(C2CC(O)C(C)C(c3ccc(OC)cc3)N2)cc1 (stereo not given)	Cy5 interf NS3h 0.73
CN(C)CC(O)CN(c1ccccc1)S(=O)(=O)c1ccc([N+](=O)[O-])cc1 (stereo not given)	Cy5 interf NS3h 0.788
CCN(CC)C(=O)COc1ccc2oc(C)c(C(=O)OC(C)C)c2c1	Cy5 interf NS3h 0.788
CC(=O)CC(C)(C)Nc1ccccc1	Cy5 interf NS3h 0.74
COc1cc(/C=C2/NC(=S)NC2=O)ccc1OCc1ccc(I)cc1	none
C/C(=N\N=C1/c2ccccc2C(=O)C1C(=O)C(c1ccccc1)c1ccccc1)c1cccs1 (stereo not given)	Cy5 interf NS3h 0.684
O=C1NC(=O)N(c2ccccc2F)C(=O)/C1=C/c1ccc(O)c(Cl)c1	none
CCC1=NN2C(=N)/C(=C/c3ccc(-c4cccc([N+](=O)[O-])c4)o3)C(=O)N=C2S1	none
CC(C(=O)NCc1ccco1)N1C(=O)c2ccccc2C1=O (stereo not given)	none
CCc1cc2c(C)c(CC)c(=O)oc2cc1OCC(C)=O	none
O=C1/C(=C/c2ccc([N+](=O)[O-])cc2)NC(=S)N1c1ccccc1	none
CC(C)CN1C(=O)c2ccc(C(=O)Nc3c[nH]c(=O)[nH]c3=O)cc2C1=O	Cy5 interf NS3h 0.66
COCCCN1C(=O)/C(=C/c2ccc(N(C)C)cc2)SC1=S	none
Nc1nnc(SCC(=O)Nc2ccccc2[N+](=O)[O-])s1	none
CCOc1ccc(NC(=S)NC(NC(=O)c2cccc(I)c2)C(Cl)(Cl)Cl)cc1 (stereo not given)	none
CCCc1c(C)c2c(OCC(=O)O)cc(OCC(=O)O)cc2oc1=O	Cy5 interf NS3h 0.76
O=C(Nc1ccc2c(c1)OCCO2)c1cccc([N+](=O)[O-])c1	none
COc1ccccc1-c1coc2cc(OC(=O)c3cccc(Cl)c3)ccc2c1=O	none
CC(C)CC(NC(=O)c1ccco1)C(=O)O (stereo not given)	none
CCOc1cc(/C=C2/SC(=S)N(CC)C2=O)ccc1OCc1ccc(Cl)cc1	none
O=C1NC(=S)N(c2ccccc2F)C(=O)/C1=C/c1ccc(OCc2cccc(C(=O)O)c2)cc1	NS3h inh CB 50
C[n+]1cc(N)cc2ccccc21	none
CC(=O)c1ccc(NC(=S)NC(=O)c2ccccc2)cc1	none
CCOC(=O)c1ccc(N2NC(=O)/C(=C/c3ccc(O)c(OCC)c3)C2=O)cc1	Cy5 interf NS3h 0.734
O=C(NC1CCCCC1)C12CC3CCC(CC(C3)C1)C2	Cy5 interf NS3h 1.2
O=C(Nc1ccccc1Br)C1CN(S(=O)(=O)c2ccccc2)CCN1S(=O)(=O)c1ccccc1 (stereo not given)	none
C=CCOc1c(Br)cc(/C=C2\C(=O)NC(=O)N(c3ccc(Cl)cc3)C2=O)cc1OC	none
CCCC(=O)NS(=O)(=O)c1ccc(NC(=O)c2ccccc2)cc1	none
COC(=O)c1c(C)oc2ccc(OCc3cccc(Cl)c3)cc12	none
Cc1ccc(N2C(=O)NC(=O)/C(=C\c3ccc(O)c(Cl)c3)C2=O)cc1	none
CCOC(=O)c1c(NC(=S)Nc2ccc(OC)cc2)sc2c1CCCCC2	none
Cc1cccc(NC(=O)C(=O)NCc2ccccc2Cl)c1C	Cy5 interf NS3h 0.78
Cc1ccc(S(=O)(=O)C(CC(=O)c2ccc(Cl)cc2)c2ccccc2)cc1 (stereo not given)	none
O=c1/c(=C/c2cccc(OCCOc3ccc(Br)cc3)c2)sc2nc3ccccc3n12	none
O=C1OC(c2cccc(F)c2)=N/C1=C\c1ccc(F)cc1	none
O=C1NC(=Nc2cccnc2)S/C1=C\c1cccc(F)c1	Cy5 interf NS3h 0.8
CCOc1ccccc1/C=C1/C(=O)NN(c2ccc(C)c(Cl)c2)C1=O	Cy5 interf NS3h 0.742
COc1ccc(/C=C2/SC(=S)N(CCCC(=O)OCCN(C)C)C2=O)cc1	Cy5 interf NS3h 0.798
CCOc1cccc(C(=O)Nc2nnc(-c3cccc(OCC)c3)s2)c1	none
Cc1sc(NC(=O)CN2CCOCC2)c(C(=O)c2ccccc2)c1C	none
Cc1ccc(C(=O)/C=C(/N)C(F)(F)F)cc1	Cy5 interf NS3h 0.73
COC(=O)c1c(NC(=O)Nc2ccc(Cl)c(Cl)c2)sc2c1CCC2	Cy5 interf NS3h 1.2
COc1cc(NC(=O)c2ccc(Cl)cc2Cl)cc(OC)c1	none
CCN(CC)C(=O)c1c(-c2ccccc2)oc2ccc(O)cc12	none
O=C(Nc1ccc(-c2cn3ccccc3n2)cc1)c1ccccc1Cl	none
CCOC(=O)C1=C(O)/C(=C/c2ccc(OC)c(OC)c2)SC1=Nc1ccc([N+](=O)[O-])cc1	none

Bioassay records (PubChem)
